# Assay results published in ChEMBL document CHEMBL3988442, “University of Dundee, Small-Polar-MMV Screening Library” (2021).
# The campaign covered roughly 48,000 compounds. About 13,000 (27%) showed an effect of 50% or more. The list shows a part of the results.
# Test system: Wolbachia pipientis
# Assay: Anti-Wolbachia Cell-Based Screen
# Format: functional
# Parameters: scale not given: in the data most compounds retested in dose-response had high values
# Details: 5 µM
row,SMILES,Percent Effect
1,CC(C)(C)C(=O)NCC(=O)NCC1CCCS1 (stereo not drawn),-13.47%
2,Cc1noc(C)c1C1CCCN1CCC(=O)N1CCc2ccccc2C1 (stereo not drawn),-8.027%
3,Cc1nn(C)c(C)c1C1CCCN1Cc1nc(-c2cccs2)no1 (stereo not drawn),66.61%
4,CC(CNC(=O)N1CCSCC1)Cc1cccs1 (stereo not drawn),19.49%
5,Cc1cnn(CCNC(C)c2nnc(-c3cccc(Cl)c3)o2)c1 (stereo not drawn),-21.78%
6,CCOc1ncccc1NC(=O)c1cc(C)c(C)s1,7.979%
7,CN(Cc1ccco1)C[C@H]1OC[C@@H]2CN(c3ncc(F)cn3)CC[C@@H]21.O=C(O)C(F)(F)F.O=C(O)C(F)(F)F,81.17%
8,CO[C@H]1CO[C@@]2(CCCN(C(=O)C3=CCCCC3)C2)C1,-11.4%
9,CC(C)OCCS(=O)(=O)N1CCN(Cc2cccn2C)CC1,-8.582%
10,CC(C)N(C)[C@@H]1CCN(Cc2nccs2)[C@H]1Cc1ccncc1.O=C(O)C(F)(F)F.O=C(O)C(F)(F)F.O=C(O)C(F)(F)F,-17.48%
11,Cc1nc(CNC2CCCN(c3cccnn3)C2)no1 (stereo not drawn),0.4362%
12,CC(c1nc(C2CC2)no1)N1CCN(CCCN2CCCC2=O)CC1 (stereo not drawn),95.99%
13,Cc1ncnc2c1CCN(CC1CCOC1)CC2.O=C(O)C(F)(F)F (stereo not drawn),17.43%
14,Cc1ccc(S(=O)(=O)n2ccc(C(=O)NCC(F)(F)F)c2)cc1,31.33%
15,O=C(O)C(F)(F)F.O=C(O)C(F)(F)F.O=C(O)c1c(-c2ccncc2)ncc2c1CCN(CC1CCOC1)C2 (stereo not drawn),92.6%
16,CC(=O)N(C)c1nc(CN2CCN(c3nccs3)CC2)cs1,-57.57%
17,CCOc1cc(CNc2cc(-c3nc(C)no3)ccn2)ccc1OC,-0.8232%
18,Cc1noc(C)c1CN1Cc2cnn(C)c2C(COCC2CC2)C1.O=C(O)C(F)(F)F.O=C(O)C(F)(F)F (stereo not drawn),-11.34%
19,Cc1c(C(=O)N2CCC(N3CCCCC3)CC2)n(C)c2ccc(Cl)cc12,0.1052%
20,N#Cc1ccc(C(=O)N2CCC(Oc3ccc(C#N)cn3)CC2)cc1,-11.6%
21,NC(=O)CN1CCC(c2csc(Nc3cnccn3)n2)CC1,117.3%
22,O=C(c1ccc(-c2nc[nH]n2)cc1)N1CC[C@H](CO)[C@@H](O)C1,11.14%

row,SMILES,Percent Effect
1,COc1cc(CN2CCCC2)ccc1OC12CCCN(CC1)C2 (stereo not drawn),119.4%
2,Cc1nc(CNC(=O)NCCC2=CCCC2)oc1C,-10.48%
3,Cc1cc(C(=O)N2C[C@@H]3CCCO[C@@H]3[C@H](N(C)C(C)C)C2)c(C)[nH]1,-3.882%
4,O=C(N1CCCC1)N1C[C@H]2CCC[C@@]2(COCc2ccccn2)C1.O=C(O)C(F)(F)F,108.6%
5,Cc1cc(NC(=O)CN2CCc3cnc(C)nc3C2)on1,-3.742%
6,Cc1cc(C(=O)N2CCCC2CN2CCCC2)no1 (stereo not drawn),0.09079%
7,Cc1cnn(CC2CCCN2Cc2nc3ccccc3nc2C)c1 (stereo not drawn),3.797%
8,CSCC[C@@H](CO)n1ccnc1-c1ccc(C)o1,-18.99%
9,Cc1nnc(N2CCCC3(CN(Cc4ccc(C)s4)CCO3)C2)o1.O=C(O)C(F)(F)F.O=C(O)C(F)(F)F (stereo not drawn),-0.4451%
10,Cn1cc(-c2cnc(N3CCCC3)nc2)cc1C(=O)O,-13.43%
11,Cc1cc(C)n(CC2CCCCN2CC(=O)Nc2cccnc2)n1 (stereo not drawn),-5.388%
12,COc1ccc(CNCC(C)Oc2ccccn2)cc1Br.Cl (stereo not drawn),9.774%
13,Cc1c(C2N3C[C@]4(C(C)C)CN2C[C@](C(C)C)(C3)C4=O)[nH]c(=O)[nH]c1=O (stereo partly drawn),123.1%
14,O=C(CC1CCCO1)NCCCC(=O)Nc1ccc(Cl)cc1 (stereo not drawn),117.3%
15,O=C1CCCN1c1cccc(CNCc2cc(F)ccc2F)c1,-5.013%
16,Cc1[nH]c(=O)[nH]c(=O)c1CN1CCCC(CCc2ccc(F)c(F)c2)C1 (stereo not drawn),8.003%
17,Cc1ccccc1C(=O)Nc1ccc([C@H]2OCC(=O)N(C)[C@@H]2CO)cc1,-10.53%
18,CC(=O)NC1CCN(C(=O)c2cnc(COc3ccccc3)nc2O)C1 (stereo not drawn),1.868%
19,O=C(c1ccc2c(c1)[nH]c(=O)n2C1CCCC1)N1CC(O)C1,-1.674%
20,O=C(O)C(F)(F)F.c1csc(CN2C[C@H](OCC3CCOCC3)[C@H]3COC[C@H]32)n1,78.63%
21,Cc1ccc(-c2noc(C(C)(C)NS(C)(=O)=O)n2)cc1F,124.7%
22,c1ccc(N2CCOCC3(CCCN(c4nccs4)C3)C2)nc1 (stereo not drawn),105.2%

row,SMILES,Percent Effect
1,Cc1nonc1NC(=O)c1ccc(F)c(COCC2CC2)c1,-55.79%
2,CCN(Cc1ccoc1)C(=O)NC1CCN(CC=C(C)C)CC1,-3.465%
3,O=C(NCCN1CCCCCC1)c1coc(COc2ccc(F)cc2)n1,-5.25%
4,COC[C@]12COC[C@H]1CN(C(=O)C1CC(F)(F)C1)C2,-2.486%
5,COc1ccc2c(c1)C1(CCN(Cc3cccnc3)CC1)N(C)CC2.O=C(O)C(F)(F)F.O=C(O)C(F)(F)F.O=C(O)C(F)(F)F,47.52%
6,O=C(NC1CCCN(c2ccccc2Cl)C1)c1ccc(=O)[nH]n1 (stereo not drawn),90.33%
7,CNC(=O)CN1CC[C@H]2CN(C(=O)c3ccccc3F)C[C@H]2C1.O=C(O)C(F)(F)F,86.74%
8,Cc1cc(Br)oc1C(=O)N1CCN(CC(N)=O)CC1,-14.01%
9,CC(=O)N1C[C@H]2CNC[C@@]2(C(=O)NCCOc2ccccc2F)C1,-24.48%
10,Cc1ccc(N2CCc3ncnc(C4CC4)c3CC2)nn1,109.7%
11,O=C(Cc1ccc2c(c1)OCCO2)N1CCCC(n2ccnc2)C1 (stereo not drawn),5.657%
12,Cc1cc(C(=O)N2CCCC2c2nc(O)cc(C(C)C)n2)on1 (stereo not drawn),118.7%
13,O=C(Cn1nc2c(cc1=O)CCCC2)N[C@@H](C(=O)O)c1ccccc1,11.26%
14,Cc1nc(CCNC(=O)NC2CCCN(c3ncccn3)C2)cs1 (stereo not drawn),107.1%
15,Cc1nnc(NC(=O)NCc2ccc(OC(C)C)nc2)s1,85.37%
16,COCCN1CCC2(CC1)CC1(CCN(S(C)(=O)=O)CC1)N(C)C2=O.O=C(O)C(F)(F)F,-9.423%
17,Cc1nc(C2CCCCC2)sc1C(=O)O,-7.894%
18,CCN(CCC#N)Cn1ncc2cn(-c3ccccc3)nc2c1=O,15.78%
19,CC(C)c1nc(CN2CCC(CO)CC2)cs1,-12.85%
20,CCCS(=O)(=O)N1C[C@@H]2COC[C@]2(CN2CCOCC2)C1.O=C(O)C(F)(F)F,-7.734%
21,N#CCCN(Cc1ccco1)C(=O)CN1CCCC1c1cccs1 (stereo not drawn),-7.66%
22,CCN1C(=O)CO[C@@H]2CN(C(=O)C3CCOCC3)C[C@H]21,7.95%

row,SMILES,Percent Effect
1,O=C(COc1ccccc1F)NCCC(O)c1ccco1 (stereo not drawn),-8.311%
2,Cc1cc(C)c(CNC(=O)NC2CCN(C(=O)C(C)C)CC2)c(C)c1,11.56%
3,COC(=O)CCC(=O)N1CCc2[nH]nc(-c3ccc(F)c(F)c3)c2C1,3.026%
4,CC(=O)N1[C@@H](C(=O)NCC2CC2)C[C@@H]2CN(Cc3nccs3)C[C@@H]21.O=C(O)C(F)(F)F,88.62%
5,CCCOC1CCCN(C(=O)c2ccc(S(N)(=O)=O)cc2)C1 (stereo not drawn),2.275%
6,O=C(c1cn(-c2ccc(F)cc2)nn1)N1CCCC(n2cccn2)C1 (stereo not drawn),123%
7,c1cn(Cc2nnc(C3CCN(C4CCNCC4)CC3)n2C2CC2)cn1,-5.551%
8,COCCN1CCCC2(CCN(c3ncc(Cl)cc3Cl)C2)C1=O (stereo not drawn),5.155%
9,CN1[C@H](CN2CCCC2)C[C@@H]2CN(C(=O)c3ccsc3)CC[C@@H]21,81.43%
10,CC(=O)N1CCc2ncc(CNC(=O)C3CCC3)n2CC1,106.1%
11,CN(CC1CC1)C(=O)c1cc2c(c(S(N)(=O)=O)c1)CCC2,-0.6394%
12,CC(C)c1nc(CNc2ccc(CCO)cc2)cs1,-6.765%
13,CNc1cccc(C2CN(C(=O)CNS(C)(=O)=O)CCO2)n1 (stereo not drawn),125.9%
14,Cc1cnn(CC2CN(Cc3nc4ccccc4n3C)CCO2)c1 (stereo not drawn),109.8%
15,O=C(c1ccc2[nH]nnc2c1)N1CCCC(n2cccn2)C1 (stereo not drawn),-7.495%
16,O=C(O)CCCN1C[C@@H](c2ccccc2F)[C@@]2(CCCCC(=O)N2)C1,110%
17,CCC(=O)N1CCCC(C(=O)NCc2noc(Cc3ccccc3)n2)C1 (stereo not drawn),1.423%
18,CCCN1C[C@H]2CC[C@@H]1CN(Cc1cccc(-n3cccn3)c1)C2,-7.313%
19,Cc1cc(C)c2nc(CN3CCC(CN)CC3)cc(O)c2c1,-3.326%
20,C1CC(N2C[C@@H]3COC[C@]3(COCC3CCOCC3)C2)C1.O=C(O)C(F)(F)F,101.5%
21,CCOC(=O)C(C)NC(=O)CCc1ccc(F)cc1 (stereo not drawn),2.833%
22,O=C(CCc1cccs1)NCC1CCCN1c1cccnn1 (stereo not drawn),-0.2437%

row,SMILES,Percent Effect
1,CC(C)Cc1noc(CN2CCOCC2C)n1 (stereo not drawn),87.61%
2,CCOCC1CN(S(=O)(=O)N(C)C)Cc2cnn(CC)c21.O=C(O)C(F)(F)F (stereo not drawn),-6.757%
3,NC(=O)C1CCN(Cc2cccc(NC(=O)c3ccsc3)c2)CC1,-7.959%
4,COCCNC(=O)Nc1ccn(-c2cccc(C(F)(F)F)c2)n1,3.521%
5,Cc1cncc(NCc2ccccc2N2CCOCC2)c1,0.5273%
6,Cc1n[nH]cc1CNC(=O)Nc1cccc(OCC(F)(F)F)c1,-23.93%
7,CCOCCn1c(=O)n(Cc2ccccc2F)c2cc(C(=O)O)cnc21,-1.705%
8,CN1CCC(N2CCC(C(=O)N(C)C)CC2)CC1.O=C(O)C(F)(F)F.O=C(O)C(F)(F)F,107.5%
9,O=C1CCCN1CCc1noc(-c2ccc3[nH]cnc3c2)n1,-10.57%
10,CC(C)CN1CCS(=O)(=O)[C@@H]2CCN(S(=O)(=O)N(C)C)CC[C@@H]21.O=C(O)C(F)(F)F,-16.7%
11,Cn1nc(C2CCCN(Cc3ccsc3)C2)c2nccnc21 (stereo not drawn),-5.788%
12,COc1ccc(-n2ccc(C(=O)NCCN3CCCCC3C)n2)cc1 (stereo not drawn),-3.568%
13,Cc1noc(C)c1NS(=O)(=O)c1cc(C(=O)O)cc(Cl)c1Cl,3.53%
14,O=C(CCCc1ncc(-c2ccccc2)o1)N1CCN(CCO)CC1,-1.483%
15,CN(C)C(=O)COC[C@]12COC[C@H]1CN(C1CCCC1)C2.O=C(O)C(F)(F)F,91.16%
16,Cc1nn(C)c(C)c1CN(C)C(C(=O)O)c1ccc(F)cc1F (stereo not drawn),99.54%
17,CCc1ccc(C2COCCN2C(=O)Nc2ccc(C(N)=O)c(Cl)c2)o1 (stereo not drawn),-0.9462%
18,CC(C(=O)Nc1ccnn1C(C)C)N1CCCN(c2nccs2)CC1 (stereo not drawn),10.48%
19,CCN1CCN(C(=O)CCC2CCN(C(=O)CCSC)CC2)CC1,1.019%
20,COc1ccc2nc(CCNC(=O)c3cc(CC(C)C)no3)[nH]c2c1,0.008091%
